Results as given in the supplement of paper PMC13380429.

Test system: Vero E6 infected with SARS-CoV-2
Assay: inhibition of SARS-CoV-2 cytopathic effect; higher = more antiviral protection, active = above 15
Conditions: 48 h

Measured: inhibition of SARS-CoV-2 cytopathic effect

CCc1nc(-c2cccc(C)c2)c(-c2ccnc(NC(=O)c3ccccc3)c2)s1
inactive: 1 nM 1.89% | 8.33 nM -0.27% | 100 nM -3.38% | 833.33 nM -1.52% | 10000 nM -4.97%

C=CC(=O)Nc1cccc(Oc2nc(Nc3ccc(N4CCN(C)CC4)cc3)nc3ccsc23)c1 [olmutinib]
inactive: 1 nM -1.91% | 8.33 nM 3.26% | 100 nM 11.6% | 833.33 nM -12% | 10000 nM -10.1%

CCc1ccc(OCc2ccccc2C(=O)Nc2ccc3nc(C)cc(N)c3c2)cc1
inactive: 1 nM 0.87% | 8.33 nM 3.61% | 100 nM 2.46% | 833.33 nM 1.94% | 10000 nM -28.4%

Cc1ccc(S(=O)(=O)NC2c3ccccc3Oc3ccccc32)cc1
inactive: 1 nM -5.59% | 8.33 nM -2.13% | 100 nM -2.17% | 833.33 nM -6.38% | 10000 nM -2.38%

NC[C@@](O)(c1ccc(Cl)cc1)c1ccc(-c2cn[nH]c2)cc1
inactive: 1 nM -0.97% | 8.33 nM 1% | 100 nM -2.8% | 833.33 nM -3.57% | 10000 nM -13.7%

CC(C)C[C@H](NC(=O)[C@@H](COC(C)(C)C)NC(=O)[C@H](Cc1ccc(O)cc1)NC(=O)[C@H](CO)NC(=O)[C@H](Cc1c[nH]c2ccccc12)NC(=O)[C@H](Cc1cnc[nH]1)NC(=O)[C@@H]1CCC(=O)N1)C(=O)N[C@@H](CCCNC(=N)N)C(=O)N1CCC[C@H]1C(=O)NNC(N)=O [goserelin-acetate]
inactive: 1 nM 1.97% | 8.33 nM 1.03% | 100 nM 2.63% | 833.33 nM -0.57% | 10000 nM 5.2%

CNC(=O)c1ccccc1Sc1ccc2c(/C=C/c3ccccn3)n[nH]c2c1 [axitinib]
inactive: 1 nM -0.21% | 8.33 nM -0.79% | 100 nM 0.55% | 833.33 nM 2.32% | 10000 nM 0.23%

COc1ccc(C(=O)CC2(O)C(=O)Nc3c(Cl)ccc(Cl)c32)cc1 (stereo not given)
inactive: 1 nM 2.13% | 8.33 nM 3.01% | 100 nM -1.11% | 833.33 nM 1.43% | 10000 nM -1.83%

C[C@]12CCC(=O)C[C@@H]1CC[C@@H]1[C@@H]2CC[C@]2(C)C=CC[C@@H]12 [androstenone]
inactive: 1 nM -0.13% | 8.33 nM -0.62% | 100 nM -1.17% | 833.33 nM 0.87% | 10000 nM -0.03%

Oc1c(Br)cc(Br)c2cccnc12 [broxyquinoline]
inactive: 1 nM -1.46% | 8.33 nM 2.01% | 100 nM -2.42% | 833.33 nM -2.35% | 10000 nM -5.91%

FC(F)(F)c1ccc(CNc2ccc(Cc3c[nH]c4ncc(Cl)cc34)cn2)cn1 [pexidartinib]
inactive: 1 nM 0.78% | 8.33 nM 3.65% | 100 nM 0.98% | 833.33 nM 0.96% | 10000 nM 11.6%

CN(C)Cc1ccc(-c2nc3cccc4c3n2CCNC4=O)cc1
inactive: 1 nM 0.51% | 8.33 nM 4.23% | 100 nM 3.95% | 833.33 nM 1.65% | 10000 nM 6.38%

O=[N+]([O-])c1cncn1CCN1CCOCC1 [nimorazole]
inactive: 1 nM -1.41% | 8.33 nM -0.32% | 100 nM 0.99% | 833.33 nM 0.22% | 10000 nM -0.02%

CCOc1ccc(NC(C)=O)cc1 [phenacetin]
inactive: 1 nM 0.72% | 8.33 nM -3.1% | 100 nM 1.64% | 833.33 nM 0.87% | 10000 nM 0.81%

NCCCNCCSP(=O)(O)O [amifostine]
inactive: 1 nM 5.31% | 8.33 nM 3.29% | 100 nM 4.42% | 833.33 nM 1.87% | 10000 nM 3.86%

O=C(NC[C@H]1CN(c2ccc(N3CCOCC3=O)cc2)C(=O)O1)c1ccc(Cl)s1 [Rivaroxaban (Xarelto)]
inactive: 1 nM 1.99% | 8.33 nM 1.35% | 100 nM 3.46% | 833.33 nM 1.51% | 10000 nM 3.09%

O=C(O)c1cc(=O)c2ccccc2[nH]1 [kynurenic-acid]
inactive: 1 nM 3.61% | 8.33 nM 1.12% | 100 nM 2.79% | 833.33 nM 2.98% | 10000 nM 1.89%

CC(C)(O)c1ccn2c(-c3ccc(F)c(-c4ccc(F)cc4C#N)c3)cnc2c1F
inactive: 1 nM -0.56% | 8.33 nM 0.82% | 100 nM 0.5% | 833.33 nM -1.01% | 10000 nM -2.58%

CC(C)(C)c1cc(C(C)(C)C)c(NC(=O)c2c[nH]c3ccccc3c2=O)cc1O [ivacaftor]
inactive: 1 nM -1.65% | 8.33 nM 1.11% | 100 nM -2.96% | 833.33 nM -10.4% | 10000 nM -4.71%

CC(C)(C)c1ccc(-c2nc3ccccc3[nH]2)cc1
inactive: 1 nM -0.43% | 8.33 nM -0.22% | 100 nM 1.49% | 833.33 nM 3.96% | 10000 nM 4.75%
